Measurements published in PubChem BioAssay (Tox21).
Inconclusive results are not listed. Unmarked numbers belong to inactive results. The call rests on the fitted dose curve; in most records, active means well fitted cell-killing curve with a large enough effect in the repeat runs; inconclusive means weak or mixed curves, or effect the other way; inactive means no such curve, though single readings can be large or run the other way.

assay: qHTS assay for small molecule activators of the heat shock response signaling pathway - cell viability counter screen (AID 743209); conditions: HSE-bla HeLa viability, CellTiter-Glo luminescence, 5 h; series mostly up to 62.6 µM; activity change, negative = cytotoxicity: at the top concentration; further: nearly all actives have a fitted effect of over 50% in size
Method in brief: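 Viability of HSE-bla HeLa cells is measured with CellTiter-Glo in the wells already used for the reporter read. Compound exposure lasts 5 h at 37 C, and luminescence is read after 30 min at room temperature.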
On the % scale 0 is the no-effect control and ±100 the full control effect.

Compound	activity change, negative = cytotoxicity
Cc1ccccc1N=C(N)Nc1ccccc1C	3.69%
CCOC(=O)OC(C)OC(=O)[C@@H]1N2C(=O)[C@@H](NC(=O)[C@H](N)c3ccccc3)[C@H]2SC1(C)C (stereo not given in full)	4.01%
CC1=Nc2ccc3ccccc3c2C1(C)C	-4.07%
CC(C)c1nc(CN(C)C(=O)N[C@H](C(=O)N[C@@H](Cc2ccccc2)C[C@H](O)[C@H](Cc2ccccc2)NC(=O)OCc2cncs2)C(C)C)cs1	-15.1%
CC1=C(CC=O)C(C)(C)CCC1	-23.4%
O=C(/C=C/c1ccccc1)OCCc1ccccc1	5.05%
CN1C(=O)OC(C)(C)C1=O	0.18%
CCN(CC)CCNC(=O)COc1ccc(OC)cc1	1.04%
CC1CC(OC(=O)C(O)c2ccccc2)CC(C)(C)N1C (stereo not given)	3.96%
Cc1ccc(CO)cc1	-1.04% [at 81.1 µM]
NC1[C@H]2CN(c3nc4c(cc3F)c(=O)c(C(=O)O)cn4-c3ccc(F)cc3F)C[C@@H]12 (stereo not given in full)	-1.39%
CC(CO)CO	8.06% [at 81.1 µM]
O=C1c2ccccc2C(=O)C1c1nc2ccccc2c(Br)c1O	12.1%
CC(C)(O)c1ccc(CNC(=O)c2cccnc2Oc2ccc3nonc3c2)cc1	-8.93%
CCCCCCCCCCC(=O)O	-0.31% [at 81.1 µM]
